Screens from PubChem.
DT40 TDP1 CPT = growth inhibition of DT40 Tdp1-/-;hTDP1 cells with camptothecin (screen for TDP1 inhibitors) | chicken DT40 Tdp1-/-;hTDP1 cells + 20 nM CPT, ATP luminescence, 48 h | AID 686979 | Potency, µM (doses to about 46.2 µM), for the others: at the top dose activity change, negative = growth inhibition, hits mostly inhibitors | 420,000 compounds, 12% hits; further: nearly all actives have a fitted effect of over 55% in size
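Cell growth measured by CellTiter-Glo luminescence after a minimum 48 h, 37 C compound exposure with 20 nM CPT in Tdp1-knockout DT40 cells stably expressing hTDP1, seeded 400/well; qHTS titration format.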
GCN5L2 inh = GCN5L2 (KAT2A) acetyltransferase inhibition; Q92830; AID 504327; GCN5L2 HAT assay, ThioGlo1 CoA-SH fluorescence; 390,000 compounds, 0.21% hits; Potency, µM (series often up to 58.9 µM), without a hit: at the top dose activity change, negative = inhibition, usual class: inhibitors
Target sequence (Q92830 whole entry, looked up): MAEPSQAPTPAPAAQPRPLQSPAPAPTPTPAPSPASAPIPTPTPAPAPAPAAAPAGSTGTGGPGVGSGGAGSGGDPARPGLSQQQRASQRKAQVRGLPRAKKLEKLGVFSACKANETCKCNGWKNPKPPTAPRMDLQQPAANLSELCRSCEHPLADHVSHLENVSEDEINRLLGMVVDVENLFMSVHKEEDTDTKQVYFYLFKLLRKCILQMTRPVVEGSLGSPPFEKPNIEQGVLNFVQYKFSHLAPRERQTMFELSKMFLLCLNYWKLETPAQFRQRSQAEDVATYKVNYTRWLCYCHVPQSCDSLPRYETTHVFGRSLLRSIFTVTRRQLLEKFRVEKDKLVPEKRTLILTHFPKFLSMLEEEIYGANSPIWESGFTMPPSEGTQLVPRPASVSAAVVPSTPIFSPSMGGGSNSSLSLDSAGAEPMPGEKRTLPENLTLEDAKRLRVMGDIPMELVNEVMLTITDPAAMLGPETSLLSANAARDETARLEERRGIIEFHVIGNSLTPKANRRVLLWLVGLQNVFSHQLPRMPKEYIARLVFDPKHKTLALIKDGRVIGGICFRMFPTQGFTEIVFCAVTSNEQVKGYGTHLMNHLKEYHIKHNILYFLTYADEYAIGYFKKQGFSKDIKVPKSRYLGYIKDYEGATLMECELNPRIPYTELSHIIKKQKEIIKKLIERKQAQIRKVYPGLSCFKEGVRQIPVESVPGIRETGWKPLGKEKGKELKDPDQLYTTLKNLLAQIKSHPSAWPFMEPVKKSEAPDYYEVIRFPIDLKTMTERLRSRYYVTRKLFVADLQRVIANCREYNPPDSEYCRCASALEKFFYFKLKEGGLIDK
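GCN5L2 (20nM final) in 50mM HEPES, 0.1mM EDTA pH 7.5, 0.01% Tween-20 was preincubated 15 min at room temperature with compound, then given ThioGlo1 (50uM), H3(1-25) peptide (75uM) and acetyl-CoA (70uM); CoA-thiol fluorescence (Ex340/Em540) was read at 0 and 20 min.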
VDR inh = inhibitors of human vitamin D receptor | 400,000 compounds, 0.93% hits | Potency, µM, without a hit: max response, negative = inhibition, actives largely listed as inhibitors | AID 504847 | VDR-SRC2-3 peptide fluorescence polarization, 2 h
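The screen uses fluorescence polarization to detect compounds that interfere with recruitment of the SRC2-3 coactivator peptide to VDR; plates are read after 2 h at room temperature.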
PLK1 PBD inh = PLK1 (human) polo-box domain binding inhibition; 360,000 compounds, 2.8% hits; Potency, µM, inactives show max response, negative = inhibition, usual class: inhibitors; Plk1 PBD binding of FITC phosphopeptide, fluorescence polarization; P53350; further: series mostly up to about 57 µM; nearly all actives have a fitted effect of over 65% in size
TDP1 cell noCPT = qHTS for Inhibitors of human tyrosyl-DNA phosphodiesterase 1 (TDP1): qHTS in cells in absence of CPT; DT40 Tdp1-/- hTDP1 cells, no CPT, ATP luminescence, 48 h; Potency, µM (highest dose often 46.2 µM), inactives show top-dose activity change, negative = growth inhibition, hits mostly inhibitors; 420,000 compounds, 15% hits; further: nearly all actives have a fitted effect of over 55% in size
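A cellular qHTS used chicken DT40 cells lacking endogenous Tdp1 but carrying stably transfected human TDP1. Compounds were applied without camptothecin, and cell growth kinetics were judged by ATP-dependent luminescence after ≥48 hr.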
TDP1 inh = inhibitors of human tyrosyl-DNA phosphodiesterase TDP1; recombinant TDP1, AlphaScreen DNA substrate cleavage; Potency, µM (doses to about 130 µM), inactives show at the highest dose activity change, negative = inhibition, hits mostly inhibitors; 350,000 compounds, 0.28% hits; further: nearly all actives have a fitted effect of over 40% in size
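Recombinant human Tdp1 (E. coli-expressed, 1 nM final) preincubated with compounds 15 min at room temperature, then 5'-biotin/3'-phosphotyrosine-FITC DNA substrate (15 nM final) added for 5 min. AlphaScreen beads (10 ug/ml final) added 10 min; cleavage lowers signal.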
Starred values were filed as active, the others as inactive; ? = inconclusive; · = no result shown; [ ] = dose if it differs, or a comment. Compounds with a hit are over-represented: about 18% of the library has one in this group of screens. The call rests on the fitted dose curve; in most records, active means well fitted curve in the direction sought with a large enough effect; inconclusive means small, poorly fitted or top-dose-only effect, or another doubt; inactive means no such curve, though single readings can be large; an effect the other way counts as inactive or inconclusive. On the % scale 0 is the no-effect control and ±100 the full control effect; potency means the concentration at half of the fitted maximal effect.

SMILES	DT40 TDP1 CPT	GCN5L2 inh	VDR inh	PLK1 PBD inh	TDP1 cell noCPT	TDP1 inh
COCCn1c(-c2ccc(Cl)cc2)cnc1SCC(=O)NCCc1ccc(OC)c(OC)c1	21µM*	22%	-7%	0%	?	4%
COc1ccc(-c2nnc(SCC(=O)Nc3ncc(C)s3)n2-c2ccccc2)cc1OC	21µM*	-3%	-2%	2%	23µM*	3%
COc1ccc(Br)cc1CNC(=O)CSc1cc(=O)n(C)c2ccccc12	-3%	1%	-16%	·	2%	-2%
CC(C)CC1Nc2ncnc(N3CCCCC3)c2N(Cc2ccccc2)C1=O (stereo not given)	26µM*	-13%	-2%	-20%	18µM*	·
CCOC(=O)c1cnc2c(C)cc(C)cc2c1NCCN1CCOCC1	18µM*	-2%	5%	·	16µM*	2%[12.3 µM]
CCOc1cc2c(cc1OC)C(c1cccc([N+](=O)[O-])c1)NCC2 (stereo not given)	?	-8%	?	4.7µM*	?	4%
CC(=O)N1CCc2c(sc3c2c(=O)n(Cc2ccccc2)c(=O)n3Cc2ccccc2F)C1	21µM*	-13%	-12%	·	21µM*	-4%
Cc1cc(N)n(-c2ccc(S(=O)(=O)c3ccc(C(C)C)cc3)cc2)n1	8%	-5%	15%	-9%	?	6%
Cc1[nH]c(C)c(S(=O)(=O)Nc2ccccc2Cl)c1C(=O)N1CCCC1	6%	-2%	-5%	-19%	16%	4%
CN(C)C(=O)c1ccc(NC(=O)c2cccc(S(=O)(=O)N3CCN(Cc4ccccc4)CC3)c2)cc1	15µM*	·	-14%	0%	18µM*	·
CC(=O)c1ccccc1C(=O)N1CCCC(CCC(=O)N2CCN(c3ccccn3)CC2)C1 (stereo not given)	-13%	?	-13%	-14%	-28%	3%
CCOC(=O)c1c(NC(=O)c2ccccc2C)sc2c1CCCC2	-21%	-21%	79µM*	·	?	-2%
CCOC(=O)c1sc(NC(=O)C2=COCCO2)c(C#N)c1C	-24%	-8%	?	27µM*	-21%	·
O=c1oc2ccccc2c(O)c1/C=C1\C=Nc2ccccc21	8.2µM*	-15%	-9%	0.6µM*	7.3µM*	-1%
C/C(=N\O)c1ccc(Cl)c(Cl)c1	5%	16%	-3%	1%	9%	·
C/C(N[C@@H]1CSCC1O)=C1/C(=O)CC2[C@@H]1C2(C)C (stereo not given in full)	-9%[9.04 µM]	·	-4%	·	5%[9.04 µM]	5%
CCCS(=O)(=O)NC(=O)C1(C)CCN(C(=O)COc2ccccc2)C1 (stereo not given)	3%	·	·	-1%	12%	·
O=C(c1ccco1)N1CCN(c2c([N+](=O)[O-])nn(-c3cccc(Cl)c3)[n+]2[O-])CC1	16µM*	-3%	-4%	-6%	?	5%
O=C(NC(=S)Nc1cc(S(=O)(=O)N2CCOCC2)ccc1N1CCOCC1)c1ccco1	-29%	-5%	-7%	-9%	?	3%
O=C(CN1C(=O)NC2(CCCCCCC2)C1=O)NCc1ccccc1Cl	-15%	4%	5%	1%	?	-2%[56.1 µM]
COc1ccccc1N1CCN(C(c2cccs2)C(C)NC(=O)c2cccs2)CC1 (stereo not given)	16µM*	-9%	-11%	1%	12µM*	4%
CCOC(=O)c1[nH]c(C)c(C(=O)O)c1C	·	0%	·	·	·	0%
COC(=O)Nc1ccc(S(=O)(=O)N2c3ccccc3CCC2C)cc1 (stereo not given)	4.6µM*	-3%	5%	-12%	2.6µM*	1%
CCc1ccc(CN2CCC(n3nccc3NC(=O)c3ccccc3Cl)CC2)cc1	23µM*	-22%	-23%	2%	?	1%
C[C@@H]1CCCCO[C@H](CN(C)S(=O)(=O)c2ccccc2)[C@@H](C)CN([C@H](C)CO)C(=O)c2cc(NC(=O)Cc3ccccc3)ccc2O1	21µM*	·	·	-8%	?	·
SMILES	DT40 TDP1 CPT	GCN5L2 inh	VDR inh	PLK1 PBD inh	TDP1 cell noCPT	TDP1 inh
COc1ccccc1-n1nc(-c2ccccc2)c2cnc3cc(C(F)(F)F)ccc3c21	2%	-1%	-11%	·	4%	2%
COc1ccc(/C=C/C(=O)OCC(=O)c2ccc3c(c2)NC(=O)CO3)cc1	?	1%	8%	-7%	-14%	-3%
COc1ccc(-c2nc(-c3cccs3)c(-c3cccs3)[nH]2)cc1OC	?	-8%	-6%	0%	16µM*	8%
CC(=NNC1=NCCN1)c1cnn(C2=NCCN2)c1C	-12%	·	·	2%	-16%	·
CCc1ccc(NC(=O)c2sc3nc(C)cc(C)c3c2NC(=O)c2ccccc2OC)cc1	·	1%	-7%	·	·	8%
O=C(NC1CCCCC1)C(c1ccco1)N(CCc1ccccc1)C(=O)C(F)(F)F (stereo not given)	23µM*	-10%	6%	-7%	23µM*	0%
COc1cc(C2C(C(=O)OCC(C)C)=C(C)N=C3SCCC(=O)N32)ccc1OCc1ccccc1 (stereo not given)	?	-4%	-2%	·	?	0%
COc1cc(-c2noc(CN3CCN(c4cccc(Cl)c4)CC3)n2)cc(OC)c1OC	16µM*	-11%	-17%	·	21µM*	1%
COc1cc2c(cc1OC)C(=Cc1ccc(N(C)C)cc1)C=C2	?	·	-2%	-5%	?	·
Cc1ccc(NC(=O)CSc2ccc3nnc(CCNS(=O)(=O)c4ccccc4)n3n2)cc1Cl	16µM*	-6%	18%	·	?	0%
O=C(CNc1cccc(C(F)(F)F)c1)N/N=C/c1cccc(Br)c1	18µM*	-6%	12%	0%	?	-2%
Cc1ccc(C)c(Oc2ncnc(N)c2[N+](=O)[O-])c1	-1%	-3%	?	-2%	-4%	3%
CCc1cc(=O)oc2c3c(cc(OCC(=O)NCCCC(=O)O)c12)OC(C)(C)CC3	-19%	10µM*	-12%	-9%	-1%	·
CCN(CC)S(=O)(=O)c1ccc2c(c1)oc(=O)n2CC(=O)NC1CCCCC1	-27%	-9%	3%	-15%	0%	1%
CCC(C)[C@H]1CN=C(N)N1CCc1cccc2ccccc12 (stereo not given in full)	1.8µM*	·	3%	-14%	2.1µM*	·
CCOc1cc(N2CCOCC2)c(OCC)cc1NC(=O)CCC1CCCC1	16µM*	-1%	-1%	1%	18µM*	5%
COC(=O)C1=COC(O[C@H]2OC(CO)[C@H](O)C(O)C2O)[C@H]2C1C(=O)C[C@@H]2C (stereo not given in full)	4%[9.04 µM]	·	0%	·	-9%[9.04 µM]	3%
